Source: the supplement of paper PMC13380429

Test system: Vero E6 infected with SARS-CoV-2
Assay: inhibition of SARS-CoV-2 cytopathic effect; higher = more antiviral protection, active = above 15
Details: 48 h

Measured: inhibition of SARS-CoV-2 cytopathic effect

CC[N+](CC)(CC)CCOc1cccc(OCC[N+](CC)(CC)CC)c1OCC[N+](CC)(CC)CC [gallamine-triethiodide]
inactive: 1 nM 0.22% | 8.33 nM 3.57% | 100 nM 3.37% | 833.33 nM 2.88% | 10000 nM -1.08%

O=C(O)c1cc(=O)c2ccccc2[nH]1 [kynurenic-acid]
inactive: 1 nM 3.61% | 8.33 nM 1.12% | 100 nM 2.79% | 833.33 nM 2.98% | 10000 nM 1.89%

O=C(Nc1ccccc1)c1ccccc1O [salicylanilide]
inactive: 1 nM -4.46% | 8.33 nM -2.22% | 100 nM -1.24% | 833.33 nM 1.14% | 10000 nM 0.54%

Cc1onc(-c2ccccc2Cl)c1C(=O)N[C@@H]1C(=O)N2[C@@H]1SC(C)(C)[C@@H]2C(=O)O [cloxacillin]
inactive: 1 nM 2.33% | 8.33 nM -1.52% | 100 nM 0.8% | 833.33 nM 3.43% | 10000 nM 1.27%

CC(C)(C)OC(=O)N[C@H]1CCCCC/C=C\[C@@H]2C[C@@]2(C(=O)NS(=O)(=O)C2CC2)NC(=O)[C@@H]2C[C@@H](OC(=O)N3Cc4cccc(F)c4C3)CN2C1=O [danoprevir]
inactive: 1 nM 1.7% | 8.33 nM 1.4% | 100 nM 1.06% | 833.33 nM 0.24% | 10000 nM -1.76%

O=C1NN(C(=O)Nc2ccc(Br)cc2)[C@@H](c2ccccc2)[C@@H]1c1ccccc1
inactive: 1 nM 0.57% | 8.33 nM 1.35% | 100 nM -2.12% | 833.33 nM -0.26% | 10000 nM -1.96%
